PrPC surface inh: reduces human prion protein on the cell surface; P04156; cell surface PrPC, TR-FRET read-out; hit rate 0.43% among 370,000; inhibition, % at 13.8 µM; AID 720596; in the data active means inhibition above about 24%
PfHsp40 yeast: restores yeast growth despite PfHsp40 toxicity | S. cerevisiae expressing PfHsp40, growth rescue, ATP luminescence | growth rescue, % at 12.5 µM | hit rate 0.68% among 340,000 | AID 504582; in the data active means growth rescue above about 28%, passing the limit was not always enough;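 further: yeast W303a lacking pdr1 and pdr3 grown in galactose medium; growth measured after three days at 30 °C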
FBA Mtb inh: inhibits M. tuberculosis FBA enzyme. AID 588726. P9WQA3. inhibition, % at 1 µM. purified M. tuberculosis FBA, fluorescence read-out. hit rate 2.3% among 360,000; in the data active means inhibition above about 27%
Target sequence (P9WQA3 whole entry, looked up): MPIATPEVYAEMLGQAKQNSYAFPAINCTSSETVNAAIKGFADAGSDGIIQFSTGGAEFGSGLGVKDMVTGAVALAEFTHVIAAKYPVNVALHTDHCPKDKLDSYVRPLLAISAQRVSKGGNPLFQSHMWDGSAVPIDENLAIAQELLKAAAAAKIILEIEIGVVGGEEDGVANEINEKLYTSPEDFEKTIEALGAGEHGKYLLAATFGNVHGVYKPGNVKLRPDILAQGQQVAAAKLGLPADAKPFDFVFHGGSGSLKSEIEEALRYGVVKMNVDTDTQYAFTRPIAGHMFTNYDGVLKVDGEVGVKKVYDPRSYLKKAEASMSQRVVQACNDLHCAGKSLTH
PrP 5UTR inh: suppresses PrP 5' UTR mRNA reporter expression | cell-based PrP 5' UTR mRNA reporter, plate reader | inhibition, % (concentration not given with the values) | hit rate 0.35% among 340,000; in the data active means inhibition above about 52%
GDH-TPI counter: inhibits GDH-TPI coupling enzymes, artifact for Mtb FBA screen. GDH-TPI coupled enzyme counterscreen, NADH absorbance. inhibition, % at 4.8 µM. hit rate 1.2% among 360,000; in the data active means inhibition above about 30%
BJeLR viability: BJeLR cell viability loss | BJeLR (HRASV12) viability, CellTiter-Glo ATP luminescence, 48 h | inhibition, % (no concentration beside the values) | hit rate 0.17% among 300,000 | AID 1554; in the data active means inhibition above about 50%
Numbers stand for hits; 0 = inactive; ? = inconclusive; - = no result given; + = active, no number. Hits are enriched below; roughly 4.5% of the tested compounds scored in any of these assays.

SMILES	PrPC surface inh	PfHsp40 yeast	FBA Mtb inh	PrP 5UTR inh	GDH-TPI counter	BJeLR viability
COc1ccc(-c2ccnc3ncnn23)cc1	0	0	+	0	0	0
COc1ccc(OC)c(S(=O)(=O)N2CCCC(C(=O)Nc3c(C)n(C)n(-c4ccccc4)c3=O)C2)c1 (stereo unspecified)	0	-	-	-	-	-
Cc1cccn2c(CN[C@H]3CCCCNC3=O)c(C(=O)N3CCOCC3)nc12	0	0	0	0	0	0
CCCCc1cccc2[nH]cc(C)c12	0	-	-	-	-	-
Cc1ccccc1N1CCN(S(=O)(=O)c2nnc(NC(=O)CC(C)C)s2)CC1	0	0	0	0	0	0
COc1cc2c(cc1OC)-c1cc(N3CCCCCC3)nc(=O)n1CC2	0	0	0	0	46	0
Cc1oc2c(CN3CCCCC3)c(O)ccc2c(=O)c1-c1ccc(Br)cc1	0	0	129.8	0	33.0	0
Cc1cc(C)nc(SCc2cc(=O)c(OC(=O)c3ccc(Cl)c([N+](=O)[O-])c3)co2)n1	0	0	0	0	0	0
O=C(N/N=C\c1cccc(Cl)c1)c1n[nH]c2c1CCCC2	0	0	0	0	0	0
CCCCOC(=O)NC1CCc2cc(OC)c(OC)c(OC)c2-c2ccc(SC)c(=O)cc21 (stereo unspecified)	0	0	0	0	0	-
Cc1cc(C)cc(C(=O)OCCN(C)C2CN(Cc3cn(Cc4ccc([N+](=O)[O-])cc4)nn3)S(=O)(=O)C2)c1 (stereo unspecified)	0	-	-	-	-	-
CCCNc1nc(-c2cc(C(=O)Nc3ccccc3)on2)cc(C(C)C)n1	0	365	0	0	0	0
CCCc1nc2c(=O)n(C)c(=O)nc-2n(C)n1	0	125	0	0	0	-
COc1ccc(C(=O)O/N=C(\N)Cc2ccc([N+](=O)[O-])cc2)c(OC)c1	0	0	0	0	0	0
Cc1cc(=O)[nH]c(N/N=C/c2cc(C)n(CC(F)(F)F)c2C)n1	0	0	0	-	40	0
COc1ccc(CNC(=O)c2c(C)oc3c2C(=O)c2ccccc2C3=O)cc1	0	0	0	0	0	0
O=C1N=C(N2CCOCC2)S/C1=C/c1cccs1	0	0	0	0	34	0
O=C(Nc1ccccc1N1CCOCC1)c1cc2c(s1)CCCCC2	0	73	0	0	0	0
CCN(CC)c1ccc(-c2nc3cnccc3n2C)cc1	0	0	0	0	31.4	0
O=C(COc1ccc(S(=O)(=O)N2CCCC2)cc1)N1CCCCC1	0	0	0	0	0	0
Cc1ccc(N2C(=O)c3ccccc3C2C(=O)c2ccc(O)cc2O)cc1 (stereo unspecified)	0	0	0	0	43	0
CCCCn1nc2cc(C(=O)NCc3cc(C(F)(F)F)cc(C(F)(F)F)c3)ccc2c1OC	0	0	0	0	0	0
COCCCNC(=O)c1ccc(S(=O)(=O)c2ccc(C)cc2)c(NC(C)=O)c1	0	91	0	0	0	0
COc1ccc(/C=C/C(=O)C2(O)CCCCC2)cc1	0	0	0	0	38.8	0
Cc1ccccc1N/N=C1\CCCNC1=O	0	0	0	0	0	0
SMILES	PrPC surface inh	PfHsp40 yeast	FBA Mtb inh	PrP 5UTR inh	GDH-TPI counter	BJeLR viability
O=C(NCC(c1ccco1)N1CCCCC1)C(c1ccccc1)c1ccccc1 (stereo unspecified)	0	0	0	0	0	0
COc1cccc(-n2c([S-])c(C(=O)Nc3ccc(S(=O)(=O)N4CCOCC4)cc3)[n+]3cc(C(N)=O)ccc23)c1	0	0	0	0	31	0
O=C(CCc1ccccc1)N[C@H]1[C@H](OCc2ccccc2)CCC[C@@]12C(=O)N(Cc1ccccc1)c1ccc(-c3ccsc3)cc12	0	-	-	-	-	-
Oc1c(C(c2ccc(Cl)cc2)N2CCCC2)cc(Cl)c2cccnc12 (stereo unspecified)	0	53	0	0	0	0
O=C(c1ccncc1)N1CCN(c2ccc(F)cc2)CC1	0	0	0	0	0	0
COc1ccc(C(=O)N2CCCCCC2)cc1S(=O)(=O)N1CCOCC1	0	0	0	0	0	0
CC(=O)Oc1cc2oc(=O)cc(C)c2cc1OC(C)=O	0	?	173	0	0	0
C=CCn1c(SCc2c(Cl)cccc2Cl)nnc1-c1cccc(C)c1	0	-	-	-	-	-
Cc1ccc(/C=C2\SC(=S)N(C(Cc3ccccc3)C(=O)O)C2=O)cc1 (stereo unspecified)	0	161	0	0	0	0
C/C=C/C(=O)N1CCC(C(=O)NCC2COc3ccccc3O2)CC1 (stereo unspecified)	0	-	-	-	-	-
CC(C)(C)c1ccc(/C=N/Nc2ccc(C(=O)O)cc2)cc1	0	0	0	0	42	0
Cc1cccc(N2CCN(C(=O)c3cc(S(=O)(=O)N(C)C)ccc3Cl)CC2)c1C	0	-	-	-	-	-
COc1ccc(NC(=O)C(=O)NNC(=O)c2cccs2)c(OC)c1	0	0	0	0	36	0
Cc1ccc(Nc2nc(N)nc(CCl)n2)cc1	0	0	0	0	0	0
Cc1ccc(-c2cc(-c3ccco3)c(C#N)c(=O)[nH]2)cc1	0	0	123.7	0	0	0
COc1ccc(CCNC(=O)c2cnn(-c3ccccc3)c2N)cc1OC	0	-	-	-	-	-
O=C(C1CCN(c2ncnc3c2sc2cccc(F)c23)CC1)N1CCN(Cc2ccc(F)cc2)CC1	0	-	-	-	-	-
O=C(/C=C/c1ccccc1Cl)Nc1ccc2c(c1)C(=O)NC2=O	0	0	0	0	37	0
COc1ccc(-c2ccc(SCC(=O)NC3CCCCC3)nn2)cc1	0	0	0	0	0	0
CCOc1ncccc1C(=O)N1CCN(c2cc(Cl)ccc2C)CC1	0	0	0	0	0	0
Cc1c(C(=O)Nc2ccc3c(c2)OCCO3)sc2nc(-c3ccccc3)cn12	0	144.9	0	0	0	0
O=C(/C=C/[C@H]1O[C@@H](n2ccc(=O)[nH]c2=O)[C@H](O)[C@@H]1O)N1CCN(CCc2ccccc2)CC1	0	-	0	-	-	-
COc1ccc(CN2C(=O)[C@@](O)(c3cccn3C)c3cc(Br)ccc32)cc1	0	-	-	-	-	-
COc1ccc(Cc2nnc(N/N=C/c3ccc(N(C)C)cc3)[nH]c2=O)cc1OC	0	0	0	0	78	0
COc1ccc(/C=C/C(=O)O/N=C(\N)c2ccccn2)cc1OC	0	0	0	0	45	-
O=C(O)c1cnc2[nH]c3ccccc3n2c1=O	0	0	176.1	0	36.2	0
COc1cc2c(c(OC)c1OC)-c1ccc(NC(=O)c3ccccc3)c(=O)cc1[C@@H](NC(C)=O)CC2	0	0	0	0	0	0
COc1cccc(/C=C2\Oc3cc(OCC(=O)N4CCCCC4)ccc3C2=O)c1OC	0	0	0	0	39.1	0
COc1ccc(S(=O)(=O)Nc2nc3ccccc3nc2NCC2CCCO2)cc1 (stereo unspecified)	0	0	27.1	0	0	0
C[C@H]1C=CC(=O)O[C@H]1c1ccccc1	0	0	0	0	0	0

High-throughput results: PubChem, several laboratories
